This is an account of results in ChEMBL document CHEMBL4513216, “Probing the Open Global Health Chemical Diversity Library for Multistage-Active Starting Points for Next-Generation Antimalarials” (ACS Infect Dis, 2020).

Out of some 69,000 compounds screened, about 8,600 (12%) showed an effect of 50% or more. The sample holds strong results, similar compounds and a random draw of the others, so the mix is not that of the screen.

The test system of this assay is Plasmodium berghei. Kind of assay: Screen against P. berghei liver stage (PbLuc), transformed with Luciferase, at 10uM. In kind it is functional, HepG2. Particulars: tested at 10 uM.
For `CC(C)CC(C)NCc1cccnc1N1CCN(c2ccccn2)CC1` (configuration not stated), the INHIBITION is reported as 9.56%.

In the case of `Fc1ccc(Cn2ncc3c2CN(c2noc(C4CC4)n2)C3)cc1`, the INHIBITION is reported as 33.3%.

`Cc1cnn(CC2CN(Cc3cccc(C(N)=O)c3)CCO2)c1` (configuration not stated): the INHIBITION is 16.9%.

`CCc1cccc(CC)c1NC(=O)c1ccccc1N(C)S(C)(=O)=O`: the INHIBITION is listed as 26.9%.

For `Cc1nnc2n1CCN(Cc1csc(CC(=O)N(C)C)n1)C2`, the INHIBITION is 16.7%.

With `Cc1cc(F)ccc1-n1cc(O)c(C(=O)NCC[S+](C)[O-])n1` (configuration not stated), the INHIBITION came out at 36.2%.

On to `CCC1CNCc2cc3c(C)ccc(C)c3nc2O1` (configuration not stated), for which the INHIBITION amounted to 21.7%.

As for `Cc1cccc(C(=O)N2C[C@@H]3OCCN(C(C)C)[C@@H]3C2)n1`, the INHIBITION is listed as 18.8%.

Regarding `Cc1cc(C)nc(NCc2cc3n(n2)CCCN(C(=O)C2CCC2)C3)n1`, the INHIBITION was 13.3%.

Take `COCCN1CC2(CCN(C(=O)c3ccno3)CC2)c2ccccc21`: the INHIBITION is given as -14.7%.

Regarding `c1cc(N2CCOCC(Cc3ccc4[nH]ccc4c3)C2)ncn1` (configuration not stated), the INHIBITION came to 3.91%.

On to `CN(C(=O)Nc1ccncc1)C1CCN(c2ccccc2)C1=O` (configuration not stated), for which the INHIBITION was 41.3%.

With `CC(=O)N1CCC(Cc2cnc(-c3c(C)n[nH]c3C)cn2)C1` (configuration not stated), the INHIBITION came to 36.4%.

On to `CC1(C)CC(N(Cc2cccnc2)Cc2cccc(F)c2)CC(C)(C)N1`, for which the INHIBITION was found to be 75.3%.

As to `Cc1cccc(CN2CCc3ncnc(N4CCCC4)c3CC2)n1`, the INHIBITION is -27.4%.

For the compound `O=C(NC[C@H]1CCCC[C@H]1O)c1cccc2[nH]c(-c3ccco3)nc12`, the INHIBITION is given as 23.3%.

On to `Cc1nc(C)n(C2CCCN(C(=O)c3cccc4cn[nH]c34)C2)n1` (configuration not stated), for which the INHIBITION was determined as 56%.

Regarding `COCCNC(=O)CCNc1cc(C)nc(-c2ccncc2)n1`, the INHIBITION came to 24%.

In the case of `CSCc1nc(CCNC(=O)C2CCCN(C(C)=O)C2)cs1` (configuration not stated), the INHIBITION was found to be -90.8%.

Take `COc1ccccc1CN1C(=O)O[C@@H]2CN(C(C)C)C[C@@H]21`: the INHIBITION is 79.5%.

For the compound `O=C(NCc1cc2ccccc2[nH]1)C1CCCN(C(=O)N2CCCC2)C1` (configuration not stated), the INHIBITION is 3.87%.

For the compound `COc1cccc2sc(OC3CN(C(=O)C4=COCCO4)C3)nc12`, the INHIBITION is recorded as 13.3%.

Regarding `Cc1cc(C(=O)N2CCCN(Cc3nccn3C)CC2)no1`, the INHIBITION was 22.3%.

For `CN1CCCc2cc(CNC(=O)c3cc[n+]([O-])cc3)ccc21`, the INHIBITION is listed as 53.9%.

Take `O=C(NCCCN1CCOCC1)c1cccc(OCc2ccccc2)c1`: the INHIBITION is 30%.

With `COc1cccc(NC(=O)CN(C(C)C)C2CC2)c1`, the INHIBITION was found to be 20%.

As to `CCc1cc(N(C)Cc2noc(CC(C)C)n2)ncn1`, the INHIBITION came out at 57.6%.

Consider `CC(O)(CN1CCC(O)CC1)c1cccc(C(F)(F)F)c1` (configuration not stated), for which the INHIBITION worked out at -37.7%.

Regarding `O=C(c1ccccn1)N1CCc2ncnc(N3CCOCC3)c2CC1`, the INHIBITION was -64.5%.

Take `Cc1cccc(-c2nc(CNC3CCc4ncnn4C3)no2)c1` (configuration not stated): the INHIBITION stood at 23.7%.

As for `CN1CCN(C(=O)C2SCCc3sccc32)CC1` (configuration not stated), the INHIBITION is 39.7%.

Turning to `CCC1(c2ccc(NS(=O)(=O)N(C)C)cc2)CCC(=O)NC1=O` (configuration not stated), the INHIBITION came out at 18.9%.

For the compound `FC(F)(F)c1cc(C2CCN(c3cnccn3)CC2)n2ccnc2n1`, the INHIBITION is listed as -7.98%.

On to `COc1cc2nc(NCCNS(C)(=O)=O)cc(C)c2cc1OC`, for which the INHIBITION turned out to be 50.3%.

In the case of `CCc1cc2c(N3CCCC(c4cc(C(N)=O)[nH]n4)C3)ncnc2s1` (configuration not stated), the INHIBITION was 55%.

`CS(=O)(=O)N1CCCC12CCN(Cc1nccs1)CC2`: the INHIBITION was 28.2%.

With `c1csc(CN2C[C@H](OCC3CCOCC3)[C@H]3COC[C@H]32)n1`, the INHIBITION came out at 26.5%.

Regarding `Cc1ccccc1-n1cnc(Cl)c1C(=O)O`, the INHIBITION is reported as 24.4%.

With `CC(C)CNC(=O)Nc1cccc(OCC#N)c1`, the INHIBITION worked out at -8.4%.

Regarding `Cn1c(=O)oc2cc(S(=O)(=O)N3CCCCC3)c(Cl)cc21`, the INHIBITION is reported as 30%.

Regarding `Cc1nccc(N2CCCC(C)(c3[nH]ncc3C(N)=O)C2)n1` (configuration not stated), the INHIBITION is recorded as -7.66%.

For the compound `Cc1nn2c(N3CCCC(C#N)C3)cc(-c3ccccc3)nc2c1C` (configuration not stated), the INHIBITION came out at 19.5%.

`Cc1n[nH]c(C)c1NC(=O)CCc1cccc(C2CCCN(C)C2)n1` (configuration not stated): the INHIBITION is reported as 29.3%.

Consider `O=C(NCCNc1ncccn1)N1CCN(c2nccs2)CC1`, for which the INHIBITION is on record as -14.6%.

Take `COc1cccc(N2CCN(Cc3ccc4[nH]ccc4c3)CC2=O)c1`: the INHIBITION was 10.2%.

Consider `Cc1n[nH]c(C)c1CCc1nc(C2CC2)n[nH]1`, for which the INHIBITION is 50.7%.

For the compound `COc1ccc(C(C(=O)O)N2CCN(C3CCCC3)CC2)cc1C` (configuration not stated), the INHIBITION was 43%.

Consider `Cc1cc(C)c2cc(CNCc3ccccc3)c3nn(C)c(=O)n3c2c1`, for which the INHIBITION was determined as 73.4%.

Turning to `CS(=O)(=O)CCn1ccc(NC(=O)Cc2ccccc2Cl)n1`, the INHIBITION is given as 25.2%.

Turning to `Cc1ccc(N2CCCC(NCc3ccsc3)C2)nn1` (configuration not stated), the INHIBITION was determined as 5.44%.

With `CCOCC1CCN(C(=O)Nc2ccc(-c3csnn3)cc2)C1` (configuration not stated), the INHIBITION was 60%.

On to `CC(=O)N(C)C1CCN(c2ncc3c(n2)CCN3c2ccccc2)C1` (configuration not stated), for which the INHIBITION is reported as 9.4%.
